# Measured values as given in PubChem BioAssay (NCI).
# The panel holds about 83,000 compounds, 20% with a hit somewhere; the sample as a whole holds those more often.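 In brief: 96-well plates, 48 h treatment, single concentration, percent growth endpoint.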 Values without a mark were called inactive. Activity calls are given as the source filed them. Rule for the calls: active = growth percent below 10; inactive = the rest.
# Tested on: MDA-MB-435 melanoma
# Assay: NCI-60 one-dose screen, 48 h (100 = growth as untreated, 0 = no growth, -100 = all killed)
# Conditions: 10 µM
row,SMILES,growth
1,NS(=O)(=O)Oc1ccc(NC(=O)C2CCCCCC2)cc1,106%
2,O=C(CSc1nnc(-c2cccnc2SCc2ccccc2)o1)Nc1nc(Cl)cc(Cl)n1,105%
3,O=C1/C=C/[C@@H](O)[C@@H]2C[C@@H](O)C[C@H]2/C=C/CCC[C@H](CCc2ccc(NC(=S)Nc3ccc4c(c3)C(=O)OC43c4ccc(O)cc4Oc4cc(O)ccc43)cc2)O1,18.8%
4,O=C(CCl)Nc1ccc(Cc2ccc(NC(=O)CCl)cc2)cc1,0.989% (active)
5,Cc1cc(Cl)ccc1Nc1nc(C(F)(F)F)ccc1C(=O)N/N=C/c1c(Cl)cccc1Cl,10.5%
6,COc1ccc2c(c1)C(=O)/C(=C/c1ccc([N+](=O)[O-])o1)O2,-72.5% (active)
7,S=C(SSC(=S)N(c1ccccc1)c1ccccc1)N(c1ccccc1)c1ccccc1,104%
8,CC(C)=CCC/C(C)=C/CC/C(C)=C/CC/C=C(\C)CC/C=C(\C)CCC(=O)Nc1ccn(C2OC(CO)C(O)C2(F)F)c(=O)n1 (stereo unspecified),29.9%
9,c1ccc(/C(=N\Nc2ccc3ccccc3n2)c2ccccn2)cc1,23.4%
10,c1ccc(CSc2ncccc2-c2nnc(SCCN3CCOCC3)o2)cc1,114%
11,CN(C)c1ncnc2c1nnn2C1OC(CO)C(O)C1O (stereo unspecified),8.72% (active)
12,COc1ccccc1/C=N\N/C(N)=N\N=C\c1ccccc1OC,-39.2% (active)
13,COc1cc(/C=C/c2cc(/C=C/c3ccc(O)c(OC)c3)nc(N)n2)ccc1O,-8.12% (active)
14,O=C(/C=C/c1cccc(B(O)O)c1)c1cccc(B(O)O)c1,0.799% (active)
15,CN(C)CCC1(c2ccccc2)CCN(C)C1=O (stereo unspecified),105%
16,COc1ccc(/C=C/c2nnc(/C=C/c3ccc(OC)c(OC)c3)o2)cc1OC,10.4%
17,CN(C)c1ccc(/C=N/NC(=O)c2ccccc2Nc2cccc(C(F)(F)F)c2)cc1,92.3%
18,CN(C)CCOc1ccc(-c2nc3sccn3c2-c2ccnc(S(C)(=O)=O)n2)cc1,107%

row,SMILES,growth
1,COc1ccc(CCN2CCC(Nc3nc4ccccc4n3Cc3ccc(F)cc3)CC2)cc1,-91.7% (active)
2,O=C(CN(C1CCCCC1)C1CCCCC1)Nc1ccc(S(=O)(=O)c2ccc(NC(=O)CN(C3CCCCC3)C3CCCCC3)cc2)cc1,-39.5% (active)
3,COc1ccc2nc(-c3ccc(Cl)cc3)cc(-c3nnc(SC/C(=N\O)c4ccccc4)n3-c3ccccc3)c2c1,83.1%
4,Cc1cc(CSc2ccccc2C(=O)N2CC=C(c3ccccc3)CC2)on1,98%
5,CCOC(=O)c1cc(C(=O)c2cc(OC)c(OC)c(OC)c2)n2nc(C)ccc12,3.24% (active)
6,O=C(O)c1ccc(-n2cc(CNc3ccc(Cl)cc3)c(-c3ccccc3)n2)cc1,91.9%
7,CNC(=O)c1cc(Oc2ccc3c(c2)sc2nc(-c4ccc(N)cc4)cn23)ccn1,13%
8,Nc1ccc(CC[C@H]2CCC/C=C/[C@@H]3C[C@H](O)C[C@H]3[C@H](O)/C=C/C(=O)O2)cc1,11.4%
9,CNC(=O)c1cn(C2CC2)c2cc(N3CCN(C(=O)c4cc(OC)c(OC)c(OC)c4)CC3)c(F)cc2c1=O,108%
10,CN1CCN(C2=Nc3ccccc3Oc3ccc(Cl)cc32)CC1,96.9%
11,COc1ccc(Cc2cnc(N)nc2N)cc1OC,107%
12,COc1ccc(C(c2ccc(OCCN(C)C)cc2)c2cc3ccccc3c3ccccc23)cc1 (stereo unspecified),-25.4% (active)
13,O=C(N/N=C/c1ccc(Cl)cc1)c1ccccc1Nc1cccc(C(F)(F)F)c1,53%
14,CC(=O)O[C@@]12CO[C@@H]1C[C@H](O)[C@@]1(C)C(=O)[C@H](O)C3=C(C)[C@@H](OC(=O)[C@H](O)[C@@H](NC(=O)OC(C)(C)C)c4ccccc4)C[C@@](O)([C@@H](OC(=O)c4ccccc4)C12)C3(C)C (stereo partly specified),-11.7% (active)
15,CS(=O)(=O)c1nccc(-c2c(-c3cccc(OCCc4ccccc4)c3)nc3sccn23)n1,104%
16,C(=N\Nc1ncnc2sc3c(c12)CCNC3)/c1cccc2ccccc12,97.7%
17,CNS(=O)(=O)Oc1ccc(-c2sc3cc(OS(=O)(=O)NC)ccc3c2C(=O)c2ccc(OCCN3CCCCC3)cc2)cc1,70%
18,CCCCC/C=C/C/C=C/CCCCCCCC1=NC(C)(C)CN1C(C)C,15.9%
